TRPML1 blocker: qHTS for Inhibitors of the Human Mucolipin Transient Receptor Potential 1 (TRPML1) | AID 624415, 2012 | Mucolipin-1 (Homo sapiens), Q9GZU1 | actives 0.02% (n = 390,000) | TRPML1-inducible cells, Ca2+ dye fluorescence, FDSS; hits give low values; inhibition of EC80 agonist-evoked calcium signal | activity change, negative = inhibition, % (test concentration not listed); in the data active means activity change below about -50%; inconclusive means between about -30% and that limit;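 further: stimulus is agonist 54-4 at its EC80 concentration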
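Calcium fluorescence in TRPML1-DL cells induced overnight with Tet: a 110 s read after compound pin addition, then a 110 s antagonist read after challenge with 54-4 at 4 uM final (EC80).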
TRPV1 ag: HTS Assay for Compounds that Act as Agonists of the Vanilloid Receptor 1 | Transient receptor potential cation channel subfamily V member 1 (Homo sapiens), Q8NER1 | TRPV1-expressing cells, Fluo-8 calcium influx, agonist mode | activation, % at 8.33 µM | actives 0.19% (n = 320,000); in the data active means activation above about 80%; inconclusive means between about 30% and that limit
Target sequence (Q8NER1 whole entry, looked up): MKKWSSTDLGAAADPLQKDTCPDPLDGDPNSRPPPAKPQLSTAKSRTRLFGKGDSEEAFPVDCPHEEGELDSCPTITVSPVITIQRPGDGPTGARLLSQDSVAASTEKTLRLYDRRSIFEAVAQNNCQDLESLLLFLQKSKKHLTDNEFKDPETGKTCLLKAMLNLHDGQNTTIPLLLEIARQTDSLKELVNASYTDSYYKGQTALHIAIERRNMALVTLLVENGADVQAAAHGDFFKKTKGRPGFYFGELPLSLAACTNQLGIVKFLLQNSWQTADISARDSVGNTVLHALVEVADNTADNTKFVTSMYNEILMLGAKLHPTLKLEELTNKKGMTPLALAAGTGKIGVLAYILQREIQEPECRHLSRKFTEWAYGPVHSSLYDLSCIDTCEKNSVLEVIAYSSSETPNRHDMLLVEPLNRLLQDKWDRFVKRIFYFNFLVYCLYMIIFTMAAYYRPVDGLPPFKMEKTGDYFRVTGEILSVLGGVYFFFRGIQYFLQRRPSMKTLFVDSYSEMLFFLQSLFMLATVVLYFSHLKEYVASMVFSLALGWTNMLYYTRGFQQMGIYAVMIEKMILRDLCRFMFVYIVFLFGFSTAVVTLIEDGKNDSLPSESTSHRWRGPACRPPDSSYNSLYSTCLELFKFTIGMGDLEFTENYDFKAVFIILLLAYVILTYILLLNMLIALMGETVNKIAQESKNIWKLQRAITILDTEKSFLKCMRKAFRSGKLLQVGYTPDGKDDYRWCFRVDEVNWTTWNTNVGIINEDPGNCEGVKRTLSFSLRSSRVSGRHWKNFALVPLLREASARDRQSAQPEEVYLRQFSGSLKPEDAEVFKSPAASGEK
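Cells expressing TRPV1 were dye-loaded with Fluo-8 and read kinetically: 10 s baseline, 3 min after compound (agonist portion), then 2 min after EC20 capsaicin (allosteric enhancer portion). Calcium-bound dye fluorescence at 480/520 nm.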
TRPML1 ag: qHTS for Agonists of the Human Mucolipin Transient Receptor Potential 1 (TRPML1); TRPML1-expressing cells, Ca2+ dye fluorescence, FDSS; AID 624414, 2012; activation, % (test concentration not listed); actives 0.12% (n = 410,000); in the data active means activation above about 50%; inconclusive means mostly about 30% to 49%
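Kinetic FDSS Ca2+ read in Tet-induced TRPML1-DL cells (ABD Ca8 dye plus quencher, 45-90 min RT loading): baseline, then compound, then 110 s agonist window; EC80 agonist 54-4 at 4uM final added afterwards for a 110 s antagonist window.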
LDHA block: qHTS assay for inhibitors of human lactate dehydrogenase; L-lactate dehydrogenase A chain (Homo sapiens), P00338; purified LDHA, NADH/diaphorase-resazurin fluorescence; hits give low values; activity change, % (values are at about 110 or 230 µM); actives 0.15% (n = 480,000); AID 1347041, 2019; in the data active means activity change below about -30%; inconclusive means mostly about -25% to -30%
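LDH5 2 nM; NADH 0.06 mM, pyruvate 0.2 mM; 200 mM Tris pH 7.4, EDTA, Tween-20; 5 min RT. Detection: diaphorase 0.133 mg/mL + resazurin 37 µM, fluorescence ex540/em590 at 0 and 20 min; normalized to enzyme-free and DMSO wells.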
TRPV1 PAM: HTS Assay for Compounds that Act as Potentiators of the Vanilloid Receptor 1; actives 0.02% (n = 320,000); TRPV1-expressing cells, Fluo-8 calcium influx, capsaicin EC20 potentiation; potentiation, % at 8.33 µM; Transient receptor potential cation channel subfamily V member 1 (Homo sapiens), Q8NER1; AID 540277, 2011; in the data active means potentiation above about 80%; inconclusive means between about 30% and that limit
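TRPV1-expressing cells were cultured overnight at 35.5C and loaded with Fluo-8 calcium dye for 40 to 90 min at room temperature. After a 10 s baseline, compound was added and calcium influx was read kinetically for 3 min (ex 480/em 520 nm).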
Of the large screens only hits and unclear results are named; the others gave an inactive call; ! = a repeat was not active. The list is not random: actives were taken first. Their share in the collection is about 0.41%.

Cc1ccc(CNC(=O)CSCc2ccc(F)cc2)cc1	TRPV1 ag 80.6
CCOC(=O)[C@H]1[C@H]2COc3ccc(Br)cc3[C@@H]2N2C(=O)c3ccc(F)cc3NC(=O)[C@@]12C	TRPV1 ag inconclusive
Cc1cc(C)n2nc(C(=O)N3CCCC(Nc4ccc(C(C)C)cc4)C3)cc2n1 (stereo not drawn)	TRPV1 ag 86.0
CC1CCN(C(=O)/C=C/c2ccc(C(C)(C)C)cc2)CC1	TRPV1 ag 88.8
CC(C)Cn1cnc2c1c(=O)n(CC(=O)NCc1ccc(Cl)cc1)c(=O)n2Cc1ccccc1	none (no result: TRPML1 blocker, TRPV1 ag, TRPML1 ag, TRPV1 PAM)
Cc1ccc(NC2CCCN(C(=O)c3cccc4nccnc34)C2)cc1C (stereo not drawn)	none
CC(C)(C)c1ccc(/C=C/C(=O)N2CCCCC2)cc1	TRPV1 ag 93.6
CCOc1ccccc1Oc1c(C)oc2cc(OC(=O)c3ccc4c(c3)OCO4)ccc2c1=O	none (no result: TRPML1 blocker, TRPV1 ag, TRPML1 ag, TRPV1 PAM)
CC(C(=O)NCCS(=O)(=O)c1ccc(Br)cc1)S(=O)(=O)c1ccc(Cl)cc1 (stereo not drawn)	LDHA block -34.7, TRPV1 PAM inconclusive
CC(C)(C)OC(=O)[C@H](Cc1ccccc1)NC(=O)c1nc[nH]c1C(=O)NCC(=O)OCc1ccccc1	TRPV1 ag inconclusive
O=C(NCc1cccnc1)C1CCN(S(=O)(=O)c2cccc(OC(F)(F)F)c2)CC1	none (no result: TRPML1 blocker, TRPV1 ag, TRPML1 ag, TRPV1 PAM)
CCOC(=O)[C@H]1[C@H]2COc3ccccc3[C@@H]2N2C(=O)c3ccc(C)cc3NC(=O)[C@@]12C	TRPV1 ag 92.6
CC(C)c1ccc(NC2CCCN(C(=O)c3cccc4nccnc34)C2)cc1 (stereo not drawn)	TRPV1 ag 84.6
Cc1cc(C)n2nc(C(=O)N3CCCC(Nc4ccc(F)c(F)c4)C3)cc2n1 (stereo not drawn)	none
CCOC(=O)[C@H]1[C@H]2COc3cc(OC)ccc3[C@@H]2N2C(=O)c3ccc(C)cc3NC(=O)[C@@]12C	TRPV1 ag 82.2
CCOC(=O)[C@H]1[C@H]2COc3ccccc3[C@@H]2N2C(=O)c3ccccc3NC(=O)[C@@]12C	TRPV1 ag inconclusive
Cc1ccc(CNC(=O)CSCc2ccccc2)cc1	TRPV1 ag inconclusive
CC1(C)Cc2c(sc3c2c(=O)n(CCCO)c(=O)n3CCc2ccccc2)CO1	none (no result: TRPML1 blocker, TRPV1 ag, TRPML1 ag, TRPV1 PAM)
Cc1ccc(C2=NC3(CCN(C)CC3)N=C2SCC(=O)Nc2ccc(F)cc2F)cc1	none (no result: TRPML1 blocker, TRPV1 ag, TRPML1 ag, TRPV1 PAM)
Cc1ncc(-c2ccc(S(=O)(=O)Nc3ccc(Br)cc3F)cc2)o1	none (no result: TRPML1 blocker, TRPV1 ag, TRPML1 ag, TRPV1 PAM)
COc1ccc(/C=N/N=C2/NC(=O)C(CC(=O)O)S2)cc1OCc1ccc(Cl)cc1Cl (stereo not drawn)	LDHA block -45.5
O=C(Nc1sc2c(c1C(=O)O)CCCCC2)c1ccco1	LDHA block -42.1!
O=C(CN1CCN(CC(=O)Nc2ccccc2C(=O)c2ccccc2)CC1)Nc1ccc(F)cc1	LDHA block -31.9 (no result: TRPML1 blocker, TRPV1 ag, TRPML1 ag, TRPV1 PAM)
Cc1nc2cc(-c3ccccc3)nn2c(C)c1CCC(=O)NCCC(C)C	none (no result: TRPML1 blocker, TRPV1 ag, TRPML1 ag, TRPV1 PAM)
Cc1oc(-c2ccccc2F)nc1CS(=O)(=O)CC(=O)NCCN(C)C	none (no result: TRPML1 blocker, TRPV1 ag, TRPML1 ag, TRPV1 PAM)
FC(F)Sc1ccc(Nc2ncnc3nc[nH]c23)cc1	TRPV1 ag 82.9
CC1CCc2c(sc(NC(=O)c3ccco3)c2C(=O)O)C1 (stereo not drawn)	LDHA block -40.6
CCOC(=O)[C@H]1[C@H]2COc3ccc(OC)cc3[C@@H]2N2C(=O)c3ccc(C)cc3NC(=O)[C@@]12C	TRPV1 PAM inconclusive
O=C(NNC(=O)c1cc2cc3ccccc3nc2s1)c1cccc(Cl)c1	LDHA block -51.4
CCOC(=O)[C@H]1[C@H]2COc3ccc(Br)cc3[C@@H]2N2C(=O)c3ccc(C)cc3NC(=O)[C@@]12C	TRPV1 ag 80.5
Cc1ccc(/C=C/C(=O)N2CCCC(C)C2)cc1 (stereo not drawn)	TRPV1 ag inconclusive
CCOC(=O)[C@H]1[C@H]2COc3ccc(Br)cc3[C@@H]2N2C(=O)c3cc(F)c(F)cc3NC(=O)[C@@]12C	TRPV1 ag 84.1, TRPV1 PAM inconclusive
COc1cc(NS(=O)(=O)c2ccc(NC(=O)c3ccc(OC)c(Br)c3)cc2)nc(OC)n1	LDHA block -49.8 (no result: TRPV1 ag, TRPV1 PAM)
